This is a sample that favours compounds with a hit; in the whole collection about 19% have one here.
Pf growth 48h = Primary qHTS for delayed death inhibitors of the malarial parasite plastid, 48 hour incubation | 310,000 tested, 5.9% active | P. falciparum luciferase growth in erythrocytes, 48 h | AID 504832, 2011 | Potency, µM (highest dose often 28.7 µM), for inactives: at the top dose activity change, negative = inhibition, most hits filed as inhibitors; further: potency means the concentration at half of the fitted maximal effect; on the % scale 0 is the no-effect control and ±100 the full control effect
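Firefly luciferase activity from engineered P. falciparum reports growth; inhibitors lower the luminescent signal. Cultures contained 2% hematocrit erythrocytes at 0.1% final parasitemia.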
Shiga toxin inh = A qHTS for Small Molecule Inhibitors of Shiga Toxin; AID 2315, 2010; 290,000 tested, 9.2% active; Vero cells, Shiga toxin protein synthesis inhibition reporter; inhibition, % at 38.7 µM; in the data active means inhibition mostly above about 28%, no sharp cut-off; inactive means mostly below about 43%; further: 0% is about no effect
Pf growth 96h = Primary qHTS for delayed death inhibitors of the malarial parasite plastid, 96 hour incubation; Potency, µM (highest dose often 28.7 µM), for the others: at the highest dose activity change, negative = inhibition, most hits filed as inhibitors; 320,000 tested, 6.9% active; AID 504834, 2011; P. falciparum luciferase reporter growth, 96 h; further: potency means the concentration at half of the fitted maximal effect; on the % scale 0 is the no-effect control and ±100 the full control effect
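Luminescence readout: decreased luciferase signal marks inhibited growth of reporter-expressing P. falciparum in infected red cells (2% hematocrit, 0.05% parasitemia final), exposed to compound two generations (96 h, 37 C, 5% CO2).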
MARV entry inh = qHTS for inhibitors of binding or entry into cells for Marburg Virus; Marburg virus pseudotyped entry inhibition, cell reporter; Potency, µM (titrated, usually from 37.8 µM), inactives show at the highest dose activity change, negative = inhibition, most hits filed as inhibitors; 300,000 tested, 1.8% active; AID 540276, 2011; calls by dose curve; tested in HEK293 cells; further: potency means the concentration at half of the fitted maximal effect; on the % scale 0 is the no-effect control and ±100 the full control effect
CHX counter = Cycloheximide Counterscreen for Small Molecule Inhibitors of Shiga Toxin | cell reporter, cycloheximide protein synthesis inhibition counterscreen | max response, % | 300,000 tested, 12% active | AID 2314, 2010; in the data active means max response mostly above about 13%, no sharp cut-off; inactive means mostly below about 14%; further: read at 38.3 µM for the half of the compounds with a filed dose; 0% is about no effect
Lassa entry inh = qHTS for Inhibitors of binding or entry into cells for Lassa Virus. Lassa virus pseudotype entry inhibition, cell reporter. Potency, µM (top dose mostly 37.9 µM), for inactives: at the top dose activity change, negative = inhibition, actives largely listed as inhibitors. 300,000 tested, 1.2% active. AID 540256, 2011; calls by dose curve; tested in HEK293 cells; further: potency means the concentration at half of the fitted maximal effect; on the % scale 0 is the no-effect control and ±100 the full control effect; nearly all actives have a fitted effect of over 50% in size
Numbers without * were called inactive; i = inactive; ? = inconclusive; . = no result given; [ ] = remark or other dose. Unless noted, the call rests on the fitted dose curve; in most records, active means well fitted inhibition curve with a large enough effect; inconclusive means small, poorly fitted or top-dose-only effect, or another doubt; inactive means no such curve, though single readings can be large or run the other way.

SMILES	Pf growth 48h	Shiga toxin inh	Pf growth 96h	MARV entry inh	CHX counter	Lassa entry inh
Cc1nc(-c2ccccc2)sc1C(=O)O	54.7%	83.8*	29.6%	-2.6%	31.5*	13.4%[46.1 µM]
N#CCO/N=C(\c1ccccc1)c1ccncc1	10.7%	-15.3	?	-0.6%	0.2	-2.0%
O=C(Nc1ccc(S(=O)(=O)N2CCCC2)cc1)C1CCN(S(=O)(=O)c2ccc(F)cc2)CC1	13.1µM*	.	?	?	.	?
CCOC(=O)C1(Cc2ccc(OC)cc2)CCN(C(=O)c2cc3ccccc3[nH]2)CC1	13.2%	118.3*	32.7%	?	53.9*	-15.9%[46.1 µM]
CC(C)(C)c1ccc(C(=O)NC(=S)NCC2CCCO2)cc1 (stereo not given)	?	148.3*	-15.6%	-9.4%	16.8*	13.9%
COc1ccc(C2/C=C\CN(C(=O)C3CC3)[C@H](Cc3ccccc3)C(=O)N2Cc2ccc(F)cc2)cc1 (stereo not given in full)	10.4µM*	-4.0	?	.	-4.1	.
Cc1cccc(N=C2NC(=O)/C(=C/c3cccnc3)S2)c1	?	17.3	?	.	0.7	.
Cc1ccc(S(=O)(=O)N2CCN(Cc3ccccc3)CC2)c(C)c1NS(C)(=O)=O	.	.	.	.	.	-35.9%[46.1 µM]
COC(=O)N/N=C(\C)c1ccccc1OC(F)F	10.6%	-20.3	31.1%	-0.6%	-5.1	-5.3%
O=C(N/N=C/c1ccc(N2CCOCC2)cc1)c1cccs1	142.7%	78.9*	71.8%	-18.6%[46.1 µM]	39.2*	-3.5%
COc1ccc(-c2coc3cc(O)cc(O)c3c2=O)cc1OC	-2.5%	56.0*	36.9%	9.6%[46.1 µM]	26.7*	-19.0%
O=c1cc[nH]c2c1ccc1c(=O)cc[nH]c12	.	26.6	-26.6%	?	6.6	7.1%
CCC(Sc1nccn1C)C(=O)Nc1cccc2ccccc12 (stereo not given)	-25.8%	3.5	?	-3.3%[46.1 µM]	-3.3	-3.1%
CC(C)c1ccc(/C=C/C(=O)CCC(=O)O)cc1	137.2%	56.6	i	?	42.5*	?
O=C(Nc1ccccc1NC(=O)c1ccccc1Cl)c1ccccc1Cl	?	5.7	14.7µM*	.	-0.6	.
O=C(Nc1cccc(C(=O)N2CCOCC2)c1)NC1CCCCC1	-7.0%	27.8	17.5%	?	-6.0	0.1%
c1ccc2c(Nc3nc4c(s3)CCCC4)cccc2c1	-4.6%	111.9*	150.8%	?	45.1*	2.0%
S=C(Nc1ccc(Cl)c(Cl)c1)N1CCN(c2ccccn2)CC1	9.0%	.	0.9%	1.6%	-0.8	?
Cc1cc(Cl)ccc1OCc1cn2cccnc2n1	81.8%	84.1*	105.0%	5.0%[46.1 µM]	50.6*	-28.4%
CC(=O)N1CCN(c2ccccc2NC(=O)c2cccc3c(Cl)cccc23)CC1	-8.4%	23.4	-24.8%	.	34.5	.
Cc1ccc2nc(N3CCN(S(=O)(=O)c4ccc(C)c(Cl)c4)CC3)c(C#N)cc2c1	.	-11.9	?	4.61µM*	-3.0	?
O=C(Nc1cccc2ccccc12)N1CCN(Cc2ccccc2)CC1	-15.3%	6.8	10.4µM*	7.8%	0.8	-3.7%
Cc1ccccc1C(=O)NC(=S)Nc1ccc(N2CCOCC2)cc1	14.8%	6.1	-4.2%	16.8%[46.1 µM]	11.3*	?
COc1ccccc1-c1coc2cc(O)cc(O)c2c1=O	4.1%	61.1*	.	-2.3%	29.6*	29.8%
CCCC(=O)N1CCc2cc(OC)c(OC)cc2C1c1cc2cc3c(cc2[nH]c1=O)OCO3 (stereo not given)	.	.	.	?	.	-19.4%
SMILES	Pf growth 48h	Shiga toxin inh	Pf growth 96h	MARV entry inh	CHX counter	Lassa entry inh
COc1cccc(C(=O)Nc2ccc3c(c2)C(=O)c2ccccc2C3=O)c1	108.4%	37.6*	?	?	31.1*	18.9%
O=C1CCN(Cc2nc(-c3ccc(Cl)cc3)no2)CCN1	19.8%	28.6	10.4µM*	8.4%[46.1 µM]	5.3	22.3%[46.1 µM]
CCN(CC)c1ccc2cc(S(=O)(=O)c3ccc(Cl)cc3)c(=O)oc2c1	?	-10.6	13.1µM*	17.6%	-2.9	10.6%
O=C(CSc1n[nH]c(-c2ccccn2)n1)Nc1ccc(Cl)cc1	?	-14.1	33.0%	?	7.1	?
Oc1ccc(O)c2c1C1c3ccccc3C2c2ccccc21	?	-11.0	0.0%	.	-1.1	.
CCOC(=O)C1(Cc2ccc(OC)cc2)CCN(C(=O)c2cc(C)on2)CC1	-4.9%	17.9	61.9%	.	17.5*	.
CCOc1cc(CNC(=O)c2ccc3c(c2)NC(=O)C2CCCCN32)cc(OCC)c1OCC (stereo not given)	.	.	.	.	.	15.7%[46.1 µM]
CCOC(=O)c1c(C)n(OCc2ccccc2)c2ccc3c(no[n+]3[O-])c12	-8.0%	-2.3	.	?	0.6	?
CC(Oc1ccccc1)C(=O)Nc1ccc(S(=O)(=O)N2CCN(C)CC2)cc1 (stereo not given)	?	.	0.0657µM*	?	.	8.0%
COc1ccc(OCC(O)CN(C)C(=O)/C=C/c2cccc([N+](=O)[O-])c2)cc1 (stereo not given)	19.4%	6.8	?	0.2%[46.1 µM]	-2.0	7.0%
Clc1ccc(Cn2c(-c3cccnc3Cl)nc3ccccc32)cc1	?	-2.3	?	-23.5%	-2.9	4.7%
COc1ccccc1NC(=O)CC(=O)CSc1nnc(-c2ccc(C)cc2)n1-c1ccccc1	-23.9%	7.5	26.7%	?	1.1	2.9%
CN1/C(=C\C=N\NC(=O)c2cccnc2)C(C)(C)c2ccccc21	0.586µM*	38.8	?	.	7.0	.
O=C(Nc1nnc(SCc2cccnc2)s1)C1CC(=O)N(c2ccccc2)C1 (stereo not given)	4.2%	-1.0	-23.2%	-7.7%	-2.7	-1.7%
CCOc1ccc(NC(=O)c2c(NC(=O)Cc3ccccc3)sc3c2CCCC3)cc1	.	.	.	0.7%[46.1 µM]	.	-0.7%[46.1 µM]
O=C(c1cc(COc2c(F)cccc2F)on1)N1C[C@H]2CC[C@H]1C2	78.2%	102.6*	?	5.8%[46.1 µM]	76.2*	21.4%[46.1 µM]
COc1ccc([N+](=O)[O-])cc1NC(=O)CCN1CCN(c2ccccc2)CC1	10.5%	21.1	-5.7%	?	-3.7	-18.9%
O=C(OCc1ccc(COC(=O)c2cccnc2Cl)cc1)c1cccnc1Cl	31.7%	-5.9	12.7%	?	-1.3	1.8%
Cc1ccccc1CN1CCN(C2CCC2)CC1CCO (stereo not given)	0.7%	18.9	14.7µM*	?	1.1	?
CN(C)CCCN1C(=O)c2oc3ccc(Cl)cc3c(=O)c2C1c1cccnc1 (stereo not given)	?	2.0	?	19.6%	4.7	-0.9%
CC(NC(=O)c1cccs1)C(c1cccs1)N1CCOCC1 (stereo not given)	-20.1%	4.1	2.62µM*	3.2%	5.1	19.8%

Screening data: PubChem BioAssay, National Center for Advancing Translational Sciences (NCATS)
